# Bioassay records deposited in PubChem by National Center for Advancing Translational Sciences (NCATS).
# An excerpt weighted towards active compounds, which were near 21% of everything screened.
# DT40 TDP1 no CPT – qHTS for Inhibitors of human tyrosyl-DNA phosphodiesterase 1 (TDP1): qHTS in cells in absence of CPT; DT40 Tdp1-/- hTDP1 cells, no CPT, ATP luminescence, 48 h; Potency, µM (series often up to 46.2 µM), inactives show at the top dose activity change, negative = growth inhibition, most hits filed as inhibitors; actives 15% (n = 420,000); also: potency is read from the fitted curve at half-maximal effect; nearly all actives have a fitted effect of over 55% in size
#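 Growth kinetics read by CellTiter-Glo luminescence after ≥48 hr at 37 °C. Cells: DT40 Tdp1-/- stably carrying human TDP1, 400 per well, compound exposure in the absence of CPT (DMSO vehicle).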
# VP16 counter – VP16 counterscreen qHTS for inhibitors of ROR gamma transcriptional activity; Drosophila S2 Gal4-VP16 UAS-luciferase, luminescence, 20 h; Potency, µM (titrated, usually from 53.6 µM), for inactives: at the highest dose activity, negative = inhibition, hits mostly inhibitors; actives 3.5% (n = 310,000); AID 2546, 2010;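 also: Gal4-VP16 expression switched on by copper sulfate through the metallothionein promoter; potency is read from the fitted curve at half-maximal effect; nearly all actives have a fitted effect of over 50% in size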
# DT40 TDP1 CPT – qHTS for Inhibitors of human tyrosyl-DNA phosphodiesterase 1 (TDP1): qHTS in cells in presence of CPT | chicken DT40 Tdp1-/-;hTDP1 cells + 20 nM CPT, ATP luminescence, 48 h | AID 686979, 2013 | Potency, µM (series often up to 46.2 µM), for inactives: at the top dose activity change, negative = growth inhibition, actives largely listed as inhibitors | actives 12% (n = 420,000); also: potency is read from the fitted curve at half-maximal effect; nearly all actives have a fitted effect of over 55% in size
#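 Cell growth measured by CellTiter-Glo luminescence after a minimum 48 h, 37 C compound exposure with 20 nM CPT in Tdp1-knockout DT40 cells stably expressing hTDP1, seeded 400/well; qHTS titration format.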
# ELG1 repair inh – qHTS screen for small molecules that inhibit ELG1-dependent DNA repair in human embryonic kidney (HEK293T) cells expressing luciferase-tagged ELG1; HEK293T ELG1-luciferase reporter, luminescence, 16 h; DNA damage induced by 5-fluorouridine; Potency, µM (series often up to 46.1 µM), inactives show at the highest dose activity change, negative = inhibition, hits mostly inhibitors; actives 2.3% (n = 330,000); AID 504467, 2011; also: potency is read from the fitted curve at half-maximal effect; nearly all actives have a fitted effect of over 55% in size
#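 Quantitative HTS, concentration-response format. 2,000 cells/well co-treated with 5-fluorouridine and compound, 16 hr in 5% CO2 at 37 °C; ONE-Glo luminescence read after 30 min.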
# IL1B secr inh – qHTS for Inhibitors of Inflammasome Signaling: IL-1-beta AlphaLISA Primary Screen. activity change, % at 57.5 µM. THP-1 LPS/ATP IL-1B secretion, AlphaLISA, 16 h; hits give low values. actives 4.7% (n = 360,000); in the data active = activity change below about -50%; inconclusive = mostly about -30% to -49%
#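 THP-1 cells pretreated 1 hr with compounds (up to 57.5 uM final), then stimulated with LPS (250 ng/mL final) plus ATP (1.25 mM final); secreted IL-1B measured by AlphaLISA after 16 hr, decreased signal indicating inhibition.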
# RORg inh – qHTS for inhibitors of ROR gamma transcriptional activity; Nuclear receptor ROR-gamma (Mus musculus), P51450; Drosophila S2 Gal4-RORgamma UAS-luciferase reporter, 20 h; Potency, µM (highest dose often 53.6 µM), for the others: top-dose activity change, negative = inhibition, most hits filed as inhibitors; actives 5.4% (n = 310,000); also: potency is read from the fitted curve at half-maximal effect; nearly all actives have a fitted effect of over 60% in size
# Target sequence (P51450 whole entry, looked up, the tested form may be a part): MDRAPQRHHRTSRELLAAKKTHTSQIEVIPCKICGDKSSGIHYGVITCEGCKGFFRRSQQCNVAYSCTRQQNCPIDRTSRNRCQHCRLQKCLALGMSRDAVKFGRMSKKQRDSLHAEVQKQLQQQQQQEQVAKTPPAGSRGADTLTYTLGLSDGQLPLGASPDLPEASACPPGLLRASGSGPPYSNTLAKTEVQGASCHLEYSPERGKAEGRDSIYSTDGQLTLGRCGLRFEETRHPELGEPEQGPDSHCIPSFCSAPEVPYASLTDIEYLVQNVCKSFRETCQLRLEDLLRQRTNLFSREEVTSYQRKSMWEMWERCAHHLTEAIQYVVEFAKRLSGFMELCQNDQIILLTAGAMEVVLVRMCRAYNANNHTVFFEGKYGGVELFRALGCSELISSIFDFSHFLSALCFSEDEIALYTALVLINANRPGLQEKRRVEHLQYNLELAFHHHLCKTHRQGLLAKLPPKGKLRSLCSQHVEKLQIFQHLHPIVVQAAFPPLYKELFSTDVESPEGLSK
#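 Stable Schneider cell line, Gal4 DNA-binding domain fused to ROR gamma, UAS-luciferase. Cmpd 1 hr RT → CuSO4 700 uM final → 20 hr RT → luciferase reagent 10 min → luminescence.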
# Active calls of the source: *; ? = inconclusive; / = no result given; ! = not confirmed by another sample; [ ] = another dose, or the depositor's remark. Unless noted, calls follow the shape of the dose curve; as a rule, active = well fitted curve in the direction sought with a large enough effect; inconclusive = small, poorly fitted or top-dose-only effect, or another doubt; inactive = no such curve, though single readings can be large; an effect the other way counts as inactive or inconclusive. % is scaled to controls: 0 for no effect and ±100 for the full control effect.
SMILES,DT40 TDP1 no CPT,VP16 counter,DT40 TDP1 CPT,ELG1 repair inh,IL1B secr inh,RORg inh
Cc1ccc(S(=O)(=O)c2nc(-c3ccccc3)oc2N2CCCCCC2)cc1,20.6µM*,/,23.1µM*,/,/,/
Cn1c(N)c(N2CCCCC2)c(=O)n(CC(=O)Nc2cccc(C#N)c2)c1=O,-2.0%,/,5.9%,1.4%,16.4,/
CCN(C[C@H]1N[C@@](CC)(C(=O)OC)[C@H]2C(=O)N(C)C(=O)[C@@H]12)S(=O)(=O)c1ccc(OC(F)(F)F)cc1,?,/,?,-7.3%,8.0,/
COc1cc(C[C@@H]2C(=O)OC[C@H]2Cc2ccc(OC)c(OC)c2)ccc1O,2.59µM*,/,2.31µM*,0.5%,3.4,/
CCOC(=O)c1ccccc1NC(=O)CSc1cn(CC(=O)N2CCOCC2)c2ccccc12,-21.5%,/,-27.4%,/,/,/
O=C(c1cccc(C(F)(F)F)c1)C1CCCN(C(=O)CCCn2cncn2)C1 (stereo not drawn),-10.5%,-2.3%,1.5%,-14.1%,0.0,?
CN(C)C(=O)CCc1nc(-c2ccc(C(C)(C)C)cc2)no1,20.6µM*,?,16.4µM*,?,-14.6,-32.4%
O=C(Nc1ccon1)c1ccc(F)c(S(=O)(=O)N2CCCCC2)c1,?,-6.2%,-8.0%,-29.6%,12.1,20.6%
c1cc(-c2cnc3cccnn23)c2cccnc2c1,?,/,9.2µM*,/,-24.9,/
COc1cccc(NC(=O)Cn2c(=O)n(Cc3ccc4c(c3)OCO4)c(=O)c3oc4ccccc4c32)c1,-12.9%,/,-8.4%,/,/,/
Cc1c(CC(=O)NCCc2ccccc2F)c(=O)oc2c(C)c3occ(C(C)(C)C)c3cc12,16.4µM*,/,13µM*,/,/,/
CCOc1ccc(C(=O)c2cn(CC(=O)Nc3cc(OC)cc(OC)c3)c3ccc(F)cc3c2=O)cc1,20.6µM*,/,?,/,/,/
CCC(C)NC(=O)CSc1nc2c(sc(=S)n2Cc2ccco2)c(=O)n1-c1ccccc1 (stereo not drawn),?,-4.3%,-20.8%,?,1.8,7.5%
O=C(N/N=C/c1cccc(O)c1)c1ccc2c(c1)OCCO2,3.7%,6.31µM*,1.3%,?,-11.9,3.16µM*
CC(=O)N1CCN(C(=O)CSc2cc(C)c(Br)cc2C)CC1,?,-14.6%,-5.0%,?,0.0,-0.9%
O=C(CCCN1C(=O)S/C(=C\C=C\c2ccccc2)C1=O)Nc1ccc(O)cc1,?,?,?,?,-77.5*,0.316µM*
Cc1nnc(C)n1/N=C/c1c(O)ccc2ccccc12,-19.5%,4.9%,21.4%,26.2%,19.4,-14.8%
Cc1cccc(C)c1NC(=O)C(c1ccccc1)N1CCC(Cc2ccccc2)CC1 (stereo not drawn),9.2µM*,/,9.2µM*,/,28.0,/
Cc1cccc(C)c1-n1nnnc1C1(C)CCC(=O)N1Cc1cccnc1 (stereo not drawn),-24.0%,/,-9.3%,/,63.9,/
CCc1c(C(=O)Nc2ncn(Cc3cccc(C)c3)n2)csc1C,?,12.6µM*,-29.1%,1.2%,-2.0,3.98µM*
COc1cc2ncnc(NCc3ccc4c(c3)OCO4)c2cc1OC,?,-10.3%,?,?,-12.1,4.5%
Cc1ccc(-c2csc(NCCn3c(C)nc4cc(C(F)(F)F)ccc43)n2)cc1,?,/,?,2.7%,-21.9,/
Cc1cc(C)c(NC(=O)COCc2cc(-c3cccs3)on2)c(C)c1,?,/,18.4µM*,/,/,/
CCc1ccc(-c2cc3c(N4CCN(c5ccccc5)CC4)nccn3n2)cc1,20.6µM*,/,?,/,/,/
COc1ccc(CC(=O)n2[nH]c(=O)cc(C)c2=O)cc1OC,18.4µM*,?,?,3.8%,/,11.2µM*
SMILES,DT40 TDP1 no CPT,VP16 counter,DT40 TDP1 CPT,ELG1 repair inh,IL1B secr inh,RORg inh
CC(C)c1nc(SCC(=O)N2CCCCC2)c2c(=O)n(C)c(=O)n(C)c2n1,?,/,?,/,19.4,/
Cc1ccc(-n2c(CNc3ccc(F)cc3)nnc2SCC(=O)NCc2ccco2)cc1,?,9.2%,16.4µM*,-1.4%,-22.8,15.3%
FC(F)(F)c1ccc(N/N=C/c2cccnc2)nc1,?,6.7%,-23.1%,?,-96.7*,33.8%
Cc1ncc2c(c1O)COP(=O)(O)OC2,-16.7%,-2.8%,2.1%,/,/,1.6%
Cc1ccc(C)c(NC(=O)CN(C)C(=O)CC2OC(=O)c3ccccc32)c1 (stereo not drawn),0.3%,/,?,-1.5%,0.7,/
CCC(CC)C(=O)N(C)c1c(C)nc2c(OCc3ccccc3OC)cccn12,14.6µM*,/,?,/,24.9,/
COc1ccc2c(N)c(C(=O)NN)[nH]c2c1,?,4.2%,?,-10.7%,9.7,?
Cc1ccc(N)cc1O,6.86µM*!,14.2%,7.7µM*!,?,55.1,-4.5%
CC(Nc1cc(N2CCN(S(C)(=O)=O)CC2)ccc1[N+](=O)[O-])c1ccccc1 (stereo not drawn),16.4µM*,0.6%,?,-26.8%,-52.0*,20.5%
CNC(=O)C1CCC(Cn2c(=O)c3sccc3n(CC(=O)N3CCC(C)CC3)c2=O)CC1 (stereo not drawn),1.2%,/,2.2%,/,/,/
Cc1ccc2c(Cl)cc(Cl)c(OCC(=O)N3CCOCC3)c2n1,6.8%,/,-1.8%,13.8%,-4.8,/
COc1ccc(C(=O)CN2C(=O)NC3(CCc4ccccc43)C2=O)cc1 (stereo not drawn),5.9%,-0.4%,-3.7%,-10.5%,5.0,32.5%
Cc1nc(N2CCCCC2)sc1C(=O)c1ccc(Cl)c([N+](=O)[O-])c1,/,-10.1%,/,18.3µM*,/,-21.2%
Cc1ccc2c(c1)c1c(n2CC(O)CNC2CCCC2)CCCC1 (stereo not drawn),?,-3.6%,?,-17.3%,-89.7*,0.7%
O=[N+]([O-])c1ccc(O)c(Nc2ncnc3ccccc23)c1,0.8%,?,-8.1%,8.8%,28.7,?
COc1cc2c(cc1NC(=O)COCC(=O)O)oc1ccccc12,2.0%,-10.5%,13.4%,4.1%,-2.1,2.2%
CCN(CC)S(=O)(=O)c1ccc(C)c(NC(=O)Cc2ccc(S(=O)(=O)N3CCOCC3)s2)c1,20.6µM*,-4.2%,?,-6.9%,3.2,15.3%
